Screens as filed in PubChem.
HBB splicing: hemoglobin beta splicing modulation. HBB splicing reporter cell assay, activation; EGFP reporter with mutant IVS2-654 intron; response scale: normalised to 500 nM splice-correcting PNA. Potency, µM (titrated, usually from 46.1 µM), for inactives: at the highest dose activation, most hits filed as activators. 0.06% of 65,000 active; also: potency is read from the fitted curve at half-maximal effect; 0% is about no effect
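HeLa cells stably expressing EGFP interrupted by mutant beta-globin intron 2 (IVS2-654), 500/well in 2% FCS. Treated with compound for 2 days at 37C. Splicing correction scored as total well GFP intensity (488 nm excitation, 500-520 nm emission); 500 nM antisense PNA served as control.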
GFP derepression: epigenetic modulators derepressing GFP locus in mouse cells; 0.09% of 68,000 active; Potency, µM (titrated, usually from 46.1 µM), without a hit: at the top dose GFP derepression (activation); mouse C127i GFP locus derepression, cytometry, 30 h; also: % of control where 0% means no effect
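Locus derepression in mouse mammary C127i cells whose integrated CMV-GFP reporter is normally silent; GFP expression after 30 h compound treatment was quantified by counting fluorescent cells.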
Ub-GFP proteasome: ubiquitin-GFP accumulation via proteasome inhibition | AID 526 | Ubiquitin-GFP reporter cells, proteasome inhibition, GFP fluorescence; response scale: untreated = 0%, 10 µM MG-132 = 100% | Potency, µM (titrated, usually from 45.9 µM), inactives show top-dose activation (GFP accumulation), most hits filed as activators | 67,000 tested, under 10 active; active = well fitted activation curve with a large enough effect, not every such curve was filed as active; inconclusive = small, poorly fitted or top-dose-only effect, or another doubt; inactive = no such curve, though single readings can be large or run the other way; also: potency is read from the fitted curve at half-maximal effect
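Proteasome blockade was scored as a rise in GFP-expressing U2OS cells carrying a ubiquitin(G76V)-GFP construct, imaged after 4 hr compound treatment at 37 °C across a 46 uM–2.9 nM series.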
Luciferase inh: blocks Photinus pyralis firefly luciferase activity; AID 411; P08659; Potency, µM (highest dose often 57.1 µM), for the others: at the top dose activity change, negative = inhibition, actives largely listed as inhibitors; purified firefly luciferase, luminescence, 8 min; 2.2% of 72,000 active; also: potency is read from the fitted curve at half-maximal effect; % is scaled to controls: 0 for no effect and ±100 for the full control effect; nearly all actives have a fitted effect of over 40% in size
Target sequence (P08659 whole entry, looked up): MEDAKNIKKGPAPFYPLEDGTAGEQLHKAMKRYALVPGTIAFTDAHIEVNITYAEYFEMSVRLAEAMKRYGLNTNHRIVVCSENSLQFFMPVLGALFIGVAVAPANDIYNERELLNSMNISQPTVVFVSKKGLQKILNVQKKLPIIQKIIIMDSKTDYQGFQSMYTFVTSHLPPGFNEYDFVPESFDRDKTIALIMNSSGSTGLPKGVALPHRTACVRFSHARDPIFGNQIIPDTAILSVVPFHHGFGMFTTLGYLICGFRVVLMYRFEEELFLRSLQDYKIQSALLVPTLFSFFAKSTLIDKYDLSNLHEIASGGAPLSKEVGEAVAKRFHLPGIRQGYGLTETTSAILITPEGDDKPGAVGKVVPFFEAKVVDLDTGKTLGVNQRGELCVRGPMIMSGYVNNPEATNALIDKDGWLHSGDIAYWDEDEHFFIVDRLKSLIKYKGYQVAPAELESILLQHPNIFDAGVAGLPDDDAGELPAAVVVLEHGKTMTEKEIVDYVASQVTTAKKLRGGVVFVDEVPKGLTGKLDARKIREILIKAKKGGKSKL
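Luminescence read-out after 8 min at room temperature; enzyme reaction used luciferin plus 10 uM ATP (linear range) in imidazole buffer pH 7.2 with KCl, MgCl2, Tween 20 and BSA. Each sample was run as a titration.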
Bst PK mod: modulators of Bacillus stearothermophilus pyruvate kinase. purified pyruvate kinase, luminescence ATP production; ribose 5-phosphate activator present at AC10. Potency, µM. 1.2% of 51,000 active; in the data active = potency below about 11 µM; inconclusive = mostly about 12 µM to 25 µM;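 the screen sought inhibitors and activators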;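 also: potency is read from the fitted curve at half-maximal effect; scaled between full activation by ribose 5 phosphate and full inhibition by luteolin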
GBA activity: human lysosomal glucosylceramidase modulation; purified enzyme, resorufin glucoside fluorescence (screen aimed at inhibitors), 20 min; Potency, µM; 1.1% of 48,000 active; AID 360; in the data active = potency below about 15 µM; inconclusive = mostly about 16 µM to 33 µM;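 also: potency is read from the fitted curve at half-maximal effect; the screen sought inhibitors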
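Wild-type enzyme at 0.2 nM final in 50mM citric acid/KH2PO4, 10mM sodium taurocholate, 0.01% tween-20, pH 5.9, with resorufin beta-D-glucopyranoside at 30 uM final. Compounds titrated, 20 min at RT, red fluorescence read; AC50 from titration.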
Starred values were filed as active, the others as inactive; i = inactive; u = inconclusive; x = no result given; [ ] = another dose, or the depositor's remark. Hits are enriched below; roughly 3.3% of the tested compounds scored in any of these assays. Unless noted, calls follow the shape of the dose curve; as a rule, active = well fitted curve in the direction sought with a large enough effect; inconclusive = small, poorly fitted or top-dose-only effect, or another doubt; inactive = no such curve, though single readings can be large; an effect the other way counts as inactive or inconclusive.

SMILES | HBB splicing | GFP derepression | Ub-GFP proteasome | Luciferase inh | Bst PK mod | GBA activity
c1ccc(/C(=N/Nc2nc3ccccc3s2)c2ccccn2)cc1 | 5.5%[9.22 µM] | u | 0.2%[9.17 µM] | -1.0%[11.4 µM] | x | x
C=CCNC(=O)c1ccc(Cl)cc1Cl | 0.0% | 2.9% | 14.8% | 0.3% | 7.33* | >76.9
CC(NC(=O)C1CCN(c2nnc(-n3cccc3)s2)CC1)C12CC3CC(CC(C3)C1)C2 (stereo not given) | 1.2% | 2.4% | -0.9% | -27.1% | 8.25* | x
CCCC12CN(C(=O)c3ccc(OC)cc3)CC(C)(CN(C(=O)c3ccc(OC)cc3)C1)C2=O | 0.1% | -2.0% | 5.9% | -0.9% | >57 | >76.9
CN1CCN(/C=N/c2sc3c(c2C#N)CCCCC3)CC1 | x | 4.9%[20.6 µM] | x | -17.5%[25.5 µM] | >25.6 | x
OC[C@@H]1NC[C@@H](O)[C@H]1O | 1.2% | -0.1% | -5.6% | 3.1% | x | x
CCCC12CN3CC(C)(CN(C1)C3c1ccc(OC(C)C)cc1)C2=O (stereo not given) | -1.8%[1.84 µM] | 8.2% | 14.0% | 1.9% | >57 | 1.97*
CCn1c(-c2ccc(N(C)C)cc2)nc2ccccc21 | -1.2% | 5.7% | -2.6% | 1.0% | >57 | >76.9
CCc1cc2c(nc1CC)CCN(CC/C(C)=N/OC[C@@H](O)COCc1ccco1)C2 | -0.5%[9.22 µM] | x | x | 2.5%[11.4 µM] | x | x
O=C1CCC=C1[C@@H](O)CCc1ccccc1 | -1.4%[9.22 µM] | x | x | 1.0%[11.4 µM] | x | x
CO[C@@H]1COC(=O)[C@H](C)NC(=O)[C@@H](C)COC(=O)[C@H](C)NC(=O)C/C=C\[C@H]1C | 1.0%[9.22 µM] | x | x | -0.7%[11.4 µM] | x | x
c1c2c(cc3sc(N4CCCCC4)nc13)OCO2 | 0.0% | -2.6% | -16.6% | 6.31µM* | 6.18* | >76.9
Cc1ccc2nc(/C(C#N)=N/O)[nH]c2c1 | x | -4.9% | -1.0% | 25.1µM* | x | >76.9
CCc1ccc(NC(=O)c2cc(C)on2)cc1 | -0.1% | -3.1% | 0.0% | 7.94µM* | i | u
CCOC(=O)C1=C(C)NC(SCC(=O)Nc2cc(C)on2)=C(C#N)C1c1cccs1 (stereo not given) | 0.0% | 0.0% | -0.1% | -0.6% | >57 | 1.9*
Clc1ccc(OCc2nc(-c3ccccn3)no2)c(Br)c1 | 0.0% | 4.9% | 14.1% | 2.51µM* | x | x
COc1ccc2c(c1)c(C(=O)N1CCN(C)CC1)c(C)n2-c1ccccc1 | x | 3.8% | 7.6% | 2.2% | >57 | 11.9*
O=c1c(-c2cccs2)nc2cncnc2n1-c1ccccc1 | 6.5% | -2.7%[9.22 µM] | 4.0% | -3.7%[11.4 µM] | x | x
c1ccc2c(c1)CCN(c1nc3cc4c(cc3s1)OCO4)C2 | -2.0%[57.5 µM] | 2.2% | -0.9% | 3.98µM* | 2.83* | >76.9
COc1ccc(CNc2cc(-c3ccoc3)ncn2)c(OC)c1 | 1.1% | -2.9%[9.22 µM] | -2.5% | -3.9%[2.29 µM] | x | x
Cn1ccnc1SCC(=O)Nc1ccc2ccccc2c1 | 1.0% | -2.1% | 9.6% | 12.6µM* | i | x
COc1ccc2[nH]cc(CCNc3ccnc(-c4ccc(C(=O)N(C)C)cc4)n3)c2c1 | 0.1% | 5.7%[9.22 µM] | -1.6% | -4.7%[2.29 µM] | x | x
Cc1ccc2[nH]c(=O)c(CN(Cc3nnnn3Cc3ccccc3)C3CCCC3)cc2c1 | 1.8% | -2.3% | 1.8% | 0.7% | >11.4 | >76.9
CC1(C)O[C@H]2[C@@H](c3[nH]nc4c(=O)[nH]c(=O)[nH]c34)OC[C@H]2O1 | 0.2%[9.22 µM] | -2.2%[9.22 µM] | -5.5%[9.17 µM] | 0.4%[11.4 µM] | x | x
Cc1cccc(NC(=O)Nc2ccc(C#N)cc2)n1 | -0.8% | 10.3% | -3.7% | -11.9% | x | x
SMILES | HBB splicing | GFP derepression | Ub-GFP proteasome | Luciferase inh | Bst PK mod | GBA activity
Cc1ccc(C)n1-n1cnc2sc(-c3ccccc3)cc2c1=O | -2.4% | 1.1% | -2.9% | -2.0% | >57 | >76.9
Cc1ccc(/C=N/c2sc3c(c2C#N)CCCCC3)o1 | 0.7%[57.5 µM] | -0.9% | -2.6% | 0.6% | >57 | u
CCCOC(=O)CN1C(=O)c2ccccc2C1=O | x | 0.3% | 0.6% | -1.3% | >57 | >76.9
Cc1ccc(C(=O)Nc2sc3c(c2C(=O)O)CCCCC3)o1 | -0.5%[57.5 µM] | -1.9% | 3.6% | 20µM* | i | >76.9
COc1ccc(-n2nc(C(=O)NCC(=O)N3CCN(c4ccccn4)CC3)c3ccccc3c2=O)cc1 | 0.0% | -2.8% | 3.4% | 3.16µM* | 8.23* | >76.9
CCOC(=O)C1CCCN(C(=O)c2cnn3c(C(F)(F)F)cc(-c4ccccc4)nc23)C1 (stereo not given) | 0.5% | -2.7% | -11.8% | 0.8% | >57 | >76.9
COC(=O)C/C=C\[C@@H](C)[C@@H](/C=N\OCC[C@H]1C=C[C@H](OC(C)=O)[C@@H](COC(C)=O)O1)NS(=O)(=O)c1ccc(C)cc1 | 3.0%[9.22 µM] | x | x | 1.4%[11.4 µM] | x | x
N#CCSc1nc2ccc(N3CCCCC3)cc2c(=O)n1Cc1ccccc1 | 0.1% | 0.0% | 4.1% | -1.0% | >57 | 15.2*
COc1ccccc1Nc1nc(N)nc(CSc2nncn2C)n1 | x | 3.4% | 2.6% | 1.9% | >57 | >76.9
CCn1c2ccccc2c2cc(NC(=O)C3CCN(S(=O)(=O)c4cccs4)CC3)ccc21 | -0.2%[57.5 µM] | 6.2% | -1.6% | 0.7% | >57 | 2.78*
COc1ccc(/C=N/n2cc(-c3ccc(OC)cc3)nc2N)cc1 | -1.0%[9.22 µM] | -2.2% | 1.5% | -9.3% | x | x
COc1ccc(N2CCN(Cc3nc(N)nc(Nc4ccc(C)c(Cl)c4)n3)CC2)cc1 | -0.6%[1.84 µM] | -2.0% | 9.3% | 0.8% | >57 | 4.02*
O=C(COC(=O)c1cccs1)c1ccccc1 | -1.6% | -1.1% | -1.7% | 5.01µM* | u | >76.9
